From PubChem BioAssay (NCATS)
Results filed as inconclusive are left out. A call without a number means that no potency is given here. The source made the active and inactive calls. Calls follow the shape of the dose curve; as a rule, active = well fitted curve in the direction sought with a large enough effect; inconclusive = small, poorly fitted or top-dose-only effect, or another doubt; inactive = no such curve, though single readings can be large; an effect the other way counts as inactive or inconclusive.

Assays:
[1] = qHTS of pediatric cancer cell lines to identify multiple opportunities for drug repurposing: Primary screen for DAOY cells (AID 1347090); also: nearly all actives have a fitted effect of over 55% in size; also: potency is read from the fitted curve at half-maximal effect
How it was run: (§1)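 Eight- or eleven-point concentration series, 48 h treatment at 37 degrees C in growth media; readout CellTiter-Glo luminescence. Potency and efficacy were taken from the concentration-response curves.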

[2] = qHTS of pediatric cancer cell lines to identify multiple opportunities for drug repurposing: Primary screen for SJ-GBM2 cells (AID 1347091); also: potency is read from the fitted curve at half-maximal effect
How it was run: as §1

[3] = qHTS of pediatric cancer cell lines to identify multiple opportunities for drug repurposing: Primary screen for A673 cells (AID 1347092); also: nearly all actives have a fitted effect of over 45% in size; also: potency is read from the fitted curve at half-maximal effect
How it was run: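 Luminescence from CellTiter-Glo, taken after 15 min at room temperature, served as the proxy for metabolically active cells following 48 h treatment. Both potency and efficacy were taken from curves fitted to the titration data.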

[4] = qHTS of pediatric cancer cell lines to identify multiple opportunities for drug repurposing: Primary screen for SK-N-MC cells (AID 1347093); also: potency is read from the fitted curve at half-maximal effect
How it was run: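 Metabolically active cells were quantified by ATP-dependent luminescence (CellTiter-Glo, 15 min at room temperature) following 48 h treatment. Cells had been plated at 500-1,000 per well and settled for 5 h beforehand.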

[5] = qHTS of pediatric cancer cell lines to identify multiple opportunities for drug repurposing: Primary screen for BT-37 cells (AID 1347094); also: potency is read from the fitted curve at half-maximal effect
How it was run: (§2)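 Cells plated at 500-1,000/well in growth medium, compounds added after 5 h. MIPE tested at 11 points (from 0.78 nM), NPC at 8 points (from 0.59 nM). CellTiter-Glo luminescence after 48 h; concentration-response curves from primary screen.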

[6] = qHTS of pediatric cancer cell lines to identify multiple opportunities for drug repurposing: Primary screen for NB-EBc1 cells (AID 1347095); also: potency is read from the fitted curve at half-maximal effect
How it was run: as §2

[7] = qHTS of pediatric cancer cell lines to identify multiple opportunities for drug repurposing: Primary screen for U-2 OS cells (AID 1347096); also: nearly all actives have a fitted effect of over 50% in size
How it was run: (§3)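 Cells (500-1,000/well) in growth media were settled 5 h at 37 degrees C, then given compounds for 48 h. Viability was read as CellTiter-Glo luminescence. Primary runs used MIPE at 11 points (0.78 nM-46 µM) and NPC at 8 points (0.59 nM-46 µM); follow-ups used 11 points.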

[8] = qHTS of pediatric cancer cell lines to identify multiple opportunities for drug repurposing: Primary screen for SK-N-SH cells (AID 1347098); also: nearly all actives have a fitted effect of over 65% in size; also: potency is read from the fitted curve at half-maximal effect
How it was run: (§4)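 Cells (500-1,000/well) rested 5 h, then received compounds for 48 h; metabolically active cells were measured by CellTiter-Glo luminescence. Final concentrations spanned up to 46 µM (MIPE, 11-point) or 0.59 nM-46 µM (NPC, 8-point) in primary screens, 11-point in follow-ups.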

[9] = qHTS of pediatric cancer cell lines to identify multiple opportunities for drug repurposing: Primary screen for NB1643 cells (AID 1347099); also: nearly all actives have a fitted effect of over 50% in size; also: potency is read from the fitted curve at half-maximal effect
How it was run: as §2

[10] = qHTS of pediatric cancer cell lines to identify multiple opportunities for drug repurposing: Primary screen for BT-12 cells (AID 1347101); also: nearly all actives have a fitted effect of over 25% in size; also: potency is read from the fitted curve at half-maximal effect
How it was run: as §4

[11] = qHTS of pediatric cancer cell lines to identify multiple opportunities for drug repurposing: Primary screen for Rh18 cells (AID 1347102); also: nearly all actives have a fitted effect of over 65% in size; also: potency is read from the fitted curve at half-maximal effect
How it was run: as §3

[12] = qHTS of pediatric cancer cell lines to identify multiple opportunities for drug repurposing: Primary screen for OHS-50 cells (AID 1347103); also: nearly all actives have a fitted effect of over 40% in size; also: potency is read from the fitted curve at half-maximal effect
How it was run: as §4

[13] = qHTS of pediatric cancer cell lines to identify multiple opportunities for drug repurposing: Primary screen for RD cells (AID 1347104); also: nearly all actives have a fitted effect of over 55% in size; also: potency is read from the fitted curve at half-maximal effect
How it was run: as §2

[14] = qHTS of pediatric cancer cell lines to identify multiple opportunities for drug repurposing: Primary screen for MG 63 (6-TG R) cells (AID 1347105); also: nearly all actives have a fitted effect of over 50% in size; also: potency is read from the fitted curve at half-maximal effect
How it was run: as §2

[15] = qHTS of pediatric cancer cell lines to identify multiple opportunities for drug repurposing: Primary screen for control Hh wild type fibroblast cells (AID 1347106);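 also: series mostly up to about 46 µM; a drop in luminescence marks cytotoxicity and a rise apparent proliferation; nearly all actives have a fitted effect of over 55% in size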
How it was run: as §3

[16] = qHTS of pediatric cancer cell lines to identify multiple opportunities for drug repurposing: Primary screen for Rh30 cells (AID 1347107); also: series mostly up to about 46 µM; nearly all actives have a fitted effect of over 75% in size
How it was run: as §3

[17] = qHTS of pediatric cancer cell lines to identify multiple opportunities for drug repurposing: Primary screen for Rh41 cells (AID 1347108);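 also: series mostly up to about 46 µM; luminescence drop marks cytotoxic hits; nearly all actives have a fitted effect of over 70% in size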
How it was run: as §2

[18] = qHTS of pediatric cancer cell lines to identify multiple opportunities for drug repurposing: Confirmatory screen for A673 cells (AID 1347110);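 also: cells exposed to compound for 48 h before the viability read; nearly all actives have a fitted effect of over 65% in size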; also: potency is read from the fitted curve at half-maximal effect
How it was run: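 qHTS titration format: primary MIPE 0.78 nM-46 µM (11 pts), NPC 0.59 nM-46 µM; confirmation 11 pts. 48 h, CTG luminescence.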

[19] = qHTS of pediatric cancer cell lines to identify multiple opportunities for drug repurposing: Primary screen for LAN-5 cells (AID 1347100); also: potency is read from the fitted curve at half-maximal effect
How it was run: as §3

[20] = qHTS of pediatric cancer cell lines to identify multiple opportunities for drug repurposing: Primary screen for Saos-2 cells (AID 1347097); also: nearly all actives have a fitted effect of over 40% in size; also: potency is read from the fitted curve at half-maximal effect
How it was run: as §2

| Structure (SMILES) | Potency [1] | Potency [2] | Potency [3] | Potency [4] | Potency [5] | Potency [6] | Potency [7] | Potency [8] | Potency [9] | Potency [10] | Potency [11] | Potency [12] | Potency [13] | Potency [14] | Potency [15] | Potency [16] | Potency [17] | Potency [18] | Potency [19] | Potency [20] |
| --- | --- | --- | --- | --- | --- | --- | --- | --- | --- | --- | --- | --- | --- | --- | --- | --- | --- | --- | --- | --- |
| CCN(CC)C(=O)C1CN2CCc3cc(OC)c(OC)cc3C2CC1OC(C)=O (centres undefined) | inactive | inactive | inactive | inactive | inactive | inactive | inactive | inactive | inactive | inactive | inactive | inactive | inactive | inactive | inactive | inactive | inactive |  |  |  |
| Cc1nc(N)nc(N)c1-c1ccc(Cl)c(Cl)c1 | 0.841 µM (active) | 0.299 µM (active) | 1.06 µM (active) | 0.0335 µM (active) | 0.55 µM (active) | 0.422 µM (active) |  |  | inactive | 0.872 µM (active) | inactive | 2.76 µM (active) | 1.33 µM (active) |  |  | inactive | inactive | 1.65 µM (active) |  |  |
| O=C(O)CCCC[C@@H]1SC[C@@H]2NC(=O)N[C@@H]21 | inactive | inactive | inactive | inactive | inactive | inactive | inactive | inactive | inactive | inactive | inactive |  | inactive | inactive | inactive | inactive | inactive |  | inactive |  |
| CCC1(c2cnc[nH]2)Cc2ccccc2C1 | inactive | inactive | inactive | inactive | inactive | inactive | inactive | inactive | inactive | inactive | inactive |  | inactive | inactive | inactive | inactive | inactive | inactive | inactive |  |
| O=C(CCCl)NCCc1ccccc1 | inactive | inactive | inactive | inactive | inactive |  | inactive | inactive | inactive | inactive | inactive | inactive | inactive | inactive | inactive | inactive | inactive |  | inactive | inactive |
| Cc1c(N)cccc1C(F)(F)F | inactive | inactive | inactive | inactive | inactive |  | inactive | inactive | inactive | inactive | inactive | inactive |  | inactive | inactive | inactive | inactive |  | inactive | inactive |
| O=C(OCC(COC(=O)c1cccnc1)(COC(=O)c1cccnc1)COC(=O)c1cccnc1)c1cccnc1 | inactive | inactive | inactive | inactive | inactive | inactive | inactive |  | inactive | inactive | inactive | inactive | inactive | inactive | inactive | inactive | inactive |  | inactive |  |
| O=C1CC[C@H](C(=O)N2CCCCC2)N1 | inactive | inactive | inactive | inactive | inactive | inactive | inactive | inactive | inactive |  | inactive | inactive | inactive | inactive | inactive | inactive |  |  |  |  |
| CCCCCCCCCCCCCC[N+](C)(C)C | 10.6 µM (active) | 11.9 µM (active) | 2.11 µM (active) | 3.35 µM (active) | 15.5 µM (active) | 21.1 µM (active) |  | 15.4 µM (active) | 23.7 µM (active) | 3.89 µM (active) | 4.22 µM (active) | 3.09 µM (active) | 11.9 µM (active) | 26.6 µM (active) |  |  |  |  | 7.5 µM (active) | 16.8 µM (active) |
| COc1ccc2nc(SCc3ncc(C)c(OC)c3C)[nH]c2c1 | inactive | inactive | inactive | inactive | inactive |  | inactive | inactive | inactive | inactive | inactive |  | inactive | inactive | inactive | inactive | inactive |  | inactive | inactive |
| CN(C)C(=O)CNC(=O)Cc1ccccc1 | inactive | inactive | inactive | inactive | inactive | inactive | inactive | inactive | inactive | inactive | inactive |  | inactive |  | inactive | inactive |  |  | inactive |  |
| CC(C)(C)c1cc(C=O)cc(C(C)(C)C)c1O | inactive | inactive | inactive | inactive | inactive | inactive | inactive | inactive | inactive | inactive | inactive |  | inactive | inactive | inactive | inactive | inactive |  | inactive |  |
| O=C(O)C(=O)Nc1cccc(-c2nn[nH]n2)c1 | inactive | inactive | inactive | inactive | inactive |  | inactive | inactive | inactive | inactive | inactive | inactive | inactive | inactive | inactive | inactive | inactive |  | inactive | inactive |
| Cc1cc(C(C)(C)C)c(O)c(C(C)(C)C)c1 | inactive | inactive | inactive | inactive | inactive |  | inactive | inactive | inactive | inactive | inactive |  |  | inactive | inactive | inactive |  |  | inactive | inactive |
| Nc1cccc2c(N)cccc12 | inactive | inactive | 24.3 µM (active) | 24.3 µM (active) |  |  | inactive | 28 µM (active) |  |  |  | 31.7 µM (active) |  |  |  |  |  |  | inactive | 27.3 µM (active) |
